# Source: PubChem (National Center for Advancing Translational Sciences (NCATS))
# Compounds with a hit are over-represented: about 4.7% of the library has one in this group of screens.
# D1 PAM: enhances dopamine response at the human D1 receptor. P21728. HEK293 TREx D1 cells, calcium flux, dopamine EC20 potentiation. potentiation, % at 10 µM. 0.036% of 360,000 active; in the data active = potentiation above about 30%; note: 0% is about no effect
# Target sequence (P21728 whole entry, looked up): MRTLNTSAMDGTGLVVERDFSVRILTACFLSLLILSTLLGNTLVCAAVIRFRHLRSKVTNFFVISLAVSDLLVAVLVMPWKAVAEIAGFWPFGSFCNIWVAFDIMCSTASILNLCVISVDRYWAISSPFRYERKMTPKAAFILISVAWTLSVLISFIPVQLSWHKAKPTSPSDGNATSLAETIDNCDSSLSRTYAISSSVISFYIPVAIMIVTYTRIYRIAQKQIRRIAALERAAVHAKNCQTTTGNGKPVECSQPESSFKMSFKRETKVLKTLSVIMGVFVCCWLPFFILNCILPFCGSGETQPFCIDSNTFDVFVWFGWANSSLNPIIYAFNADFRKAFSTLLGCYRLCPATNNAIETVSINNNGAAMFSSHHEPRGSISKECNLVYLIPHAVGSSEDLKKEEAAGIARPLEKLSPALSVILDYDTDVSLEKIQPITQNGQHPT
# TRHR ag: TRH receptor (human) agonism | TRHR cells, calcium flux fluo-8, FDSS agonist mode | activation, % at 2 µM | 0.18% of 360,000 active | AID 493084; note: 0% is about no effect
#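 Agonist-mode FDSS calcium read (Ex 480/Em 530, 1 s cycles) in 1536-well TRHR cells with fluo-8 dye, after 10-cycle baseline and 23 nL compound addition; TRH at EC20 (10 nM final) added afterwards for the enhancer phase.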
# D1 antag: blocks dopamine activation of the human D1 receptor; AID 504652; HEK293 TREx D1 cells, calcium flux, dopamine EC80; hits give low values; 3.2% of 360,000 active; activity change, negative = inhibition, % at 10 µM; P21728; in the data active = activity change below about -30%; note: % is set by controls: 0 for no effect and ±100 for the full control effect
#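 Inducible Hek293 Trex D1 cells (tetracycline, overnight, 30 C). Calcium dye 30–90 min RT. Antagonist mode: EC80 dopamine added after 180 s compound read.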
# D1 ag: activates the human D1 dopamine receptor | P21728 | HEK293 T-REx D1 cells, calcium flux, agonist mode | 1% of 360,000 active | activation, % at 2 µM; note: 0% is about no effect
#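 Inducible HEK293 T-REx D1 cells, force-coupled to calcium signalling, were plated at 4000 cells/well with tetracycline and held overnight at 30 C. After no-wash calcium dye loading, compound-evoked calcium rise over 180 s flagged agonists.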
# TRHR enhancer: allosteric enhancers of human TRH receptor; enhancement, % at 2 µM; 0.66% of 360,000 active; TRHR cells, fluo-8 calcium fluorescence, EC20 TRH enhancement; in the data active = enhancement above about 30%; note: 0% is about no effect
#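 Enhancer read-out: after compound pinning and an initial kinetic agonist-mode read, an EC20 of TRH (10 nM final) was injected and fluo-8 calcium signal (Ex 480/Em 530) followed at 1 s/cycle for 100 cycles in TRHR-expressing cells.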
# Starred values were filed as active, the others as inactive; · = no result shown; ! = a repeat was not active. Cut-off read from the data, not from the text of the source, unless noted: active = activation above about 30%; inactive = the rest.
SMILES,D1 PAM,TRHR ag,D1 antag,D1 ag,TRHR enhancer
Cc1ccc(-c2cc(Cc3ccc(F)cc3)c(=O)[nH]n2)cc1,-10.9,-0.4,-47.3*,-0.2,1.1
Cc1cc(=O)n2ccccc2c1C#N,0.7,0.8,-0.6,0.6,-5.4
CCOc1ccc(CNC(=O)C2CCN(S(=O)(=O)N3CCCCC3)CC2)cc1,0.4,-0.6,-6.7,-3.6,-1.2
Cc1cccn2c(=O)cc(CSc3nnc(NC(=O)COc4ccccc4)s3)nc12,-3.9,-0.7,-1.9,0.7,-0.8
CCCn1cc(S(=O)(=O)c2cccc(Cl)c2)c(=O)c2cc(F)c(N3CCOCC3)cc21,-2.0,-0.1,-3.0,0.4,7.2
COc1ccc(OCCSc2nc(C)c(Cc3ccccc3)c(=O)[nH]2)cc1,-1.4,-0.6,-38.8*!,28.3,0.9
CN1CCC(N(C)S(=O)(=O)c2ccc(NC(=O)COc3ccc(Br)cc3Cl)cc2)CC1,-15.7,3.8,-44.4*,30.6*,-6.2
Cc1ccc(NC(=O)Cn2cnc3cc([N+](=O)[O-])ccc3c2=O)c(Cl)c1,-10.3,-0.8,-20.2,37.9*,10.0
O=C(CCCn1nnnc1CN1CCOCC1)N1CCC(c2ccccc2F)C1 (configuration not stated),0.8,0.4,10.1,4.0,-0.5
Cc1c(Cl)cccc1NC(=O)c1ccc2nc(C(C)C)oc2c1,-1.4,0.1,-17.8,3.3,-2.1
CCCCNC(=S)NC(=O)c1ccc([N+](=O)[O-])cc1,-6.5,0.0,-46.1*,3.3,1.7
Cc1ccc(S(=O)(=O)N(CC(=O)Nc2ccc3c(c2)OCO3)c2cc(Cl)cc(Cl)c2)cc1,-1.9,-0.5,-2.1,8.3,16.8
O=S(=O)(c1ccc2c(c1)OCCO2)N1CCN(S(=O)(=O)c2ccc(F)cc2F)CC1,-4.2,-0.2,7.9,2.6,0.7
COc1ccccc1N(CC(=O)NCCSc1ccccc1)S(C)(=O)=O,2.6,-0.3,-6.3,-0.6,-2.2
CCOC(=O)N1CCN(c2nnnn2-c2ccccc2)CC1,-3.1,0.6,11.6,-1.3,1.6
COc1ccc(S(=O)(=O)N(CC(=O)NCCc2ccccc2)c2ccc(Cl)cc2)cc1,-2.6,-1.4,-20.5,40.4*,3.8
COc1ccc(-c2nc3ccccc3nc2-c2ccc(OC)c(OC)c2)cc1OC,-3.0,0.0,8.9,5.3,20.1
N#Cc1nc(Nc2cc(Cl)cc(Cl)c2)nc(NC2CCCC2)n1,-1.0,1.6,-20.8,0.8,3.1
O=C(c1ccc2nccnc2c1)N1CCN(c2cccc(C(F)(F)F)c2)CC1,1.2,0.0,20.3,-1.0,30.5*
O=C(CN1C(=O)C2(SCC(=O)N2c2cccc(Cl)c2)c2ccccc21)NC1CCCCC1 (configuration not stated),2.4,-0.2,-3.2,2.0,-4.1
COc1ccccc1NC(=O)c1ccc2oc(=O)c(S(=O)(=O)c3ccccc3)cc2c1,-2.2,-0.3,-55.7*,-0.6,-4.8
CCOC(=O)c1cccc(NC(=O)N2CC(CC)Sc3ccccc32)c1 (configuration not stated),-1.1,-0.3,-5.8,-2.0,4.1
CN1CCN(c2ccc(NC(=O)c3ccc(-c4ccc(Cl)cc4)o3)cc2)CC1,-1.5,0.2,-72.1*,21.4,0.1
Cn1c2ccsc2c2ncn(Cc3ccc(F)cc3)c(=O)c21,-1.8,-0.2,1.7,2.7,36.0*
CCC(C(=O)OCC(=O)N1CCN(S(=O)(=O)c2ccc(C)cc2C)CC1)c1ccccc1 (configuration not stated),·,0.7,-2.7,48.9*,-4.8
SMILES,D1 PAM,TRHR ag,D1 antag,D1 ag,TRHR enhancer
Cc1nc2ccc([N+](=O)[O-])cc2c(=O)n1Cc1ccccc1Br,-9.2,-0.8,-43.2*,5.3,-1.9
N=c1n(Cc2ccccc2)c2ccccc2n1CC(O)COc1ccc(Cl)cc1Cl (configuration not stated),32.0*,2.6,-6.9,87.4*,5.2
Cc1cccc(-c2cc(=O)c(C(=O)O)cn2-c2ccc(F)cc2F)c1,-7.0,-0.4,-40.2*,3.1,5.2
O=c1[nH]c(SCCOc2ccccc2F)nc2ccccc12,-7.8,0.7,-24.5,0.4,-1.0
CC(C)NC(=O)CC(c1ccccc1)c1cc(Br)ccc1O (configuration not stated),2.0,-1.1,4.9,44.1*,8.1
COCCNc1ccc(N2C(=O)CCCC2=O)cc1[N+](=O)[O-],-3.1,0.2,-46.5*,1.1,-4.4
CN(C)S(=O)(=O)N(CC(=O)NCCSCc1ccccc1)c1ccccc1,-1.8,-0.6,-61.0*!,1.4,1.1
COc1ccc(OC)c(CCNC(=O)c2nn(C)c3c2CSc2ccccc2-3)c1,-1.5,0.1,15.8,-2.2,1.7
